# Measured values as given in PubChem BioAssay (Tox21).
# Inconclusive results are not listed. A number with no mark means an inactive call. Calls of active or inactive are those of the source. Calls follow the shape of the dose curve; as a rule, active = well fitted activation curve with a large enough effect in the signal ratio in the repeat runs (not every such curve was filed as active); inconclusive = weak or mixed curves; inactive = flat fitted curve, though single readings scatter; the % refers to the signal ratio.
# Test: qHTS assay to identify small molecule agonists of H2AX (AID 1224845)
# Settings: CHO-K1 phospho-H2AX Ser139 HTRF, 3 h; series mostly up to 154 µM; activation (H2AX phosphorylation): at the top concentration
# From the text: National Center for Advancing Translational Sciences [NCATS]
# NIH Chemical Genomics Center [NCGC]
# U.S. Environmental Protection Agency [EPA]
# National Institutes of Environmental Health Sciences [NIEHS]
# National Toxicology Program [NTP]
# U.S. Food and Drug Administration [FDA]
# HTRF phospho-H2AX (Ser139) assay (Cisbio Bioassays, US) enables the quantitative detection of the histone variant H2AX when phosphorylated on serine 139. When double-stranded DNA breaks, either by ionizing radiation or endogenous physiological processes, H2AX becomes phosphorylated at Ser139. This phospho-Ser139 serves as a sensitive biomarker for the detection of such breaks, localizing the site of DNA repair. So, HTRF phospho-H2AX Ser139 is a pertinent assay to study genome stability, the cell cycle, DNA repair, and it serves as a biomarker for cancer, and to understand aging. Wild type CHO-K1 cells were used to identify the inducers of Phospho-H2AX Ser 139 from the Tox21 10K compound collections.
# Tox21 Assay Protocol Summary:
# The CHO-K1 cells suspended in culture medium containing 10% FBS were dispensed at 1000 cells/ 3 ul/well in 1536-well white wall/solid bottom plates (Greiner Bio-One North America, NC) using a Multidrop Combi (Thermo Fisher Scientific Inc., Waltham, MA). After the assay plates were incubated at 37C overnight, 23 nl of compounds at 15 concentrations (from 5-48 columns) or positive control (from 1 to 4 columns) were transferred to the assay plates using a Pintool station (Wako, San Diego, CA) into each well resulting in a final DMSO concentration of 0.76%. After 3hr incubation at 37C, 1 uL/well Supplemented Lysis buffer (diluted 100 fold blocking reagent in lysis buffer) (HTRF Phospho-H2A.X (S139) Assay kit from Cisbio US Inc., Bedford, MA) was added using a Flying Reagent Dispenser (FRD) (Aurora Discovery, CA). After 10sec spin at 1000 rpm in a plate centrifuge, the assay plates were incubated at room temperature for 30 min. Then followed by the addition of 1 uL/well detection buffer (containing a mixture of two antibodies, one labeled with cryptate, Anti pH2AX (S139)-K and another labeled with d2, Anti H2AX-d2) using FRD. After incubation at room temperature for 24 hr, the time resolved fluorescence at excitation 320 nm and emissions at 665 nm and 620 nm was measured using an Envision plate reader (PerkinElmer, Waltham, MA).
# % is scaled to controls: 0 for no effect and ±100 for the full control effect.
SMILES,activation (H2AX phosphorylation),outcome
N#CC(Br)(Br)C(N)=O,0.924%,
Nc1c(Cl)c(F)nc(OCC(=O)O)c1Cl,-2.64%,
Oc1ccc2c3c1O[C@H]1[C@@H](O)C=C[C@H]4[C@@H](C2)NCC[C@@]341,1.75%,
C(COCC1CO1)OCC1CO1 (stereo not given),0.186%,
NC1(c2ccccc2)CCCCC1,-3.61%,
O=C(Cl)c1ccccc1,-0.186%,
C#CCOC(=O)/C=C(C)/C=C/CC(C)CCCC(C)C (stereo not given),-3.21%,
Cl/C=C/CCl,-2.23%,
C=C(Cl)CCl,-1.48%,
CC(C)NCC(O)c1ccc([N+](=O)[O-])cc1 (stereo not given),0.292% [at 70.9 µM],
CN1COCN(Cc2cnc(Cl)s2)/C1=N\[N+](=O)[O-],-2.94%,
C=C1C[C@@H]2[C@H](CC[C@]3(C)C(=O)CC[C@@H]23)[C@@]2(C)C=CC(=O)C=C12,6.18% [at 70.9 µM],
CCC(C)C(C)(COC(N)=O)COC(N)=O (stereo not given),-0.0024% [at 70.9 µM],
CCOC(=O)Nc1cccc(OC(=O)Nc2ccccc2)c1,0.18%,
O=C(Cl)C(Cl)(Cl)Cl,-0.0502%,
c1cncc([C@@H]2CCCCN2)c1,0.0973%,
ClC(Cl)(Cl)Cl,3.22%,
Cc1cc(OC(=O)N(C)C)nn1C(=O)N(C)C,0.0171%,
C/C=C/CC#N,0.96%,
BrCCc1ccccc1,1.64%,

SMILES,activation (H2AX phosphorylation),outcome
CC(C)(N)Cc1ccccc1Cl,-2.31% [at 70.9 µM],
CNC(=O)NC(O)C(Cl)(Cl)Cl (stereo not given),2.68% [at 70.9 µM],
BrCc1ccc(Br)cc1,0.661%,
C[C@@H](N)[C@@H](O)c1ccccc1,-0.147% [at 70.9 µM],
C1CN2CCC1CC2,0.581% [at 70.9 µM],
CCSC(=O)Cl,1.43%,
Cc1ccc(Cl)c(O)c1,-0.0547% [at 70.9 µM],
CCc1ccc(C2CCNCC2)cc1,-2.34% [at 70.9 µM],
CN(C)C(=O)Oc1cc(OC(=O)N(C)C)cc(C(O)CNC(C)(C)C)c1 (stereo not given),0.745% [at 70.9 µM],
Cc1ccc2cc(C)ccc2c1,-3.62%,
CC[C@H](N)c1ccccc1,-0.334%,
C=CC(=O)OCCN(C)C,2.55%,
CC(=O)CN(CC(C)=O)N=O,-0.597%,
CC(Cc1ccccc1)NCCn1cnc2c1c(=O)n(C)c(=O)n2C (stereo not given),-4.08%,
O=P(O)(O)CN(CP(=O)(O)O)CP(=O)(O)O,,inactive
CC[C@H](O)C(C[C@H](C)N(C)C)(c1ccccc1)c1ccccc1,-2.77%,
O=[N+]([O-])c1cccc(CCl)c1,0.0042%,
CC(Cc1ccccc1)NCCCCl (stereo not given),0.354% [at 70.9 µM],
O=C(Cl)/C=C/C(=O)Cl,6.74%,
CCCCCCCCSC(=O)Oc1cc(Cl)nnc1-c1ccccc1,1.31%,
